# From PubChem BioAssay (EPA / NIEHS)
# Several values for one entry are separate records, joined by “and”; a condition that tells them apart may be missing. Equal entries are not always repeated. Records with an inconclusive call do not appear. Some structures have more than one record in an assay (separate samples or runs), and their calls can disagree. Activity calls are given as the source filed them. Rule for the calls, unless noted: active = hit-call score of the fitted dose curve at least 0.9, where 1 is the maximum; inactive = score below 0.9.
# Experiments:
# [1] = biological target: Oxysterols receptor LXR-beta (Homo sapiens) (UniProt P55055); test: ATG_LXRb_TRANS: Attagene TRANS-FACTORIAL HepG2 Assay for human Liver X Receptor beta (LXRb) (AID 2282981; active = hit-call score of the fitted dose curve at least 0.9, where 1 is the maximum); conditions: HepG2 Attagene TRANS GAL4-LXRb reporter, mRNA
# In short: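 Liver-derived HepG2 cells transfected with Gal4-responsive reporters were dosed for 24 h. Activation was scored as rise in reporter mRNA, by RT-PCR and capillary electrophoresis, above DMSO baseline.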
# [2] = ATG_M_06_TRANS: Attagene TRANS-FACTORIAL HepG2 Assay for M06 Transcription Factor (Internal Marker) (AID 2282983; active = hit-call score of the fitted dose curve at least 0.9, where 1 is the maximum;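 note: reporter transcript level by RT-PCR then capillary electrophoresis fluorescence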); conditions: HepG2 Attagene TRANS M06 internal marker reporter
# In short: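 Background-control reporter readout: after 24 h chemical exposure of transiently transfected HepG2 (GAL4-UAS reporter units), mRNA quantified by RT-PCR with fluorescent labeling and capillary electrophoresis. Gain-of-signal fitting against DMSO baseline.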
# [3] = ATG_M_32_TRANS: Attagene TRANS-FACTORIAL HepG2 Assay for M32 Transcription Factor (Internal Marker) (AID 2282984; active = hit-call score of the fitted dose curve at least 0.9, where 1 is the maximum;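 note: transcript level of a background control reporter unit measured by RT-PCR and capillary electrophoresis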); conditions: HepG2 Attagene TRANS M32 internal marker reporter
# In short: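 Fluorescence-detected mRNA induction, HepG2 liver cells, 24 h after dosing. Multiple GAL4-UAS reporter units introduced by transient transfection; background-control endpoint analysed for gain of signal against DMSO.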
# [4] = biological target: Transcriptional activator Myb (Homo sapiens) (UniProt P10242); test: ATG_Myb_CIS: Attagene CIS-FACTORIAL HepG2 Assay for human Myeloblastosis (Myb) Proto-Oncogene Transcription Factor (AID 2282986); conditions: HepG2 Attagene CIS-FACTORIAL Myb reporter transcription; actives raise or lower the signal
# In short: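 Fluorescence signals from capillary electrophoresis of RT-PCR-amplified reporter cDNA give the read-out. Cells: HepG2 transfected with multiple cis-regulated reporter units. Exposure lasts 24 hours; DMSO defines baseline for gain or loss of signal.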
# [5] = biological target: Nuclear respiratory factor 1 (Homo sapiens) (UniProt Q16656); test: ATG_NRF1_CIS: Attagene CIS-FACTORIAL HepG2 Assay for human Nuclear Respiratory Factor 1 (NRF1) Orphan Gene (AID 2282987); conditions: HepG2 NRF1 cis-element reporter, Attagene multiplex; actives raise or lower the signal
# In short: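 Transcriptional reporter readout, one component of a 52-endpoint multiplexed HepG2 panel. Exposure 24 h; mRNA detected via RT-PCR and fluorescent capillary electrophoresis; fitting in both directions against DMSO.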
# [6] = ATG_NFI_CIS: Attagene CIS-FACTORIAL HepG2 Assay for human Nuclear Factor I (NFI) (AID 2282989); conditions: HepG2 cis-regulatory reporter, NFI response element transcription; actives raise or lower the signal
# In short: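 Reporter transcripts were measured by RT-PCR with fluorescent primer extension and capillary electrophoresis 24 h post-treatment. HepG2 cells carried transiently transfected cis-regulated reporter constructs reporting endogenous factor activity; gain or loss fitted against DMSO baseline.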
# [7] = biological target: Myc proto-oncogene protein (Homo sapiens) (UniProt P01106); test: ATG_Myc_CIS: Attagene CIS-FACTORIAL HepG2 Assay for human Myelocytomatosis (Myc) Proto-Oncogene Transcription Factor (AID 2282990); conditions: HepG2, Attagene cis-reporter transcription factor activity; actives raise or lower the signal
# In short: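 HepG2 cells transiently transfected with multiple cis-promoter-driven reporter transcription units, so endogenous TF activity is read. After 24 h compound exposure, reporter mRNA was quantified by RT-PCR, 6-FAM labelling, HpaI digestion and capillary electrophoresis; bidirectional fit versus DMSO.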
# [8] = biological target: Nuclear receptor subfamily 4 group A member 2 (Homo sapiens) (UniProt P43354); test: ATG_NURR1_TRANS: Attagene TRANS-FACTORIAL HepG2 Assay for human Nuclear Receptor Related Protein 1 (NURR1) (AID 2282985; active = hit-call score of the fitted dose curve at least 0.9, where 1 is the maximum); conditions: HepG2 Attagene TRANS reporter, mRNA readout
# In short: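 Chimeric NR-Gal4 proteins were expressed in human HepG2 cells bearing GAL4-UAS reporter units, and induced reporter mRNA was quantified 24 h post-dosing by RT-PCR and capillary electrophoresis.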
# [9] = biological target: Hepatocyte nuclear factor 4-alpha (Homo sapiens) (UniProt P41235); test: ATG_HNF4a_TRANS: Attagene TRANS-FACTORIAL HepG2 Assay for human Hepatocyte Nuclear Factor 4 alpha (HNF4a) (AID 2282982; active = hit-call score of the fitted dose curve at least 0.9, where 1 is the maximum); conditions: HepG2 HNF4a transactivation reporter, mRNA readout
# In short: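 Using HepG2 liver cells transfected with GAL4-UAS reporter units, chemical-induced mRNA increases were assessed after 24 hours. Fluorescent RT-PCR fragments were separated by capillary electrophoresis and compared with DMSO negative controls.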
# Nuclear receptor subfamily 4 group A member 2 (Homo sapiens), sequence (P43354 whole entry, looked up, the tested form may be a part): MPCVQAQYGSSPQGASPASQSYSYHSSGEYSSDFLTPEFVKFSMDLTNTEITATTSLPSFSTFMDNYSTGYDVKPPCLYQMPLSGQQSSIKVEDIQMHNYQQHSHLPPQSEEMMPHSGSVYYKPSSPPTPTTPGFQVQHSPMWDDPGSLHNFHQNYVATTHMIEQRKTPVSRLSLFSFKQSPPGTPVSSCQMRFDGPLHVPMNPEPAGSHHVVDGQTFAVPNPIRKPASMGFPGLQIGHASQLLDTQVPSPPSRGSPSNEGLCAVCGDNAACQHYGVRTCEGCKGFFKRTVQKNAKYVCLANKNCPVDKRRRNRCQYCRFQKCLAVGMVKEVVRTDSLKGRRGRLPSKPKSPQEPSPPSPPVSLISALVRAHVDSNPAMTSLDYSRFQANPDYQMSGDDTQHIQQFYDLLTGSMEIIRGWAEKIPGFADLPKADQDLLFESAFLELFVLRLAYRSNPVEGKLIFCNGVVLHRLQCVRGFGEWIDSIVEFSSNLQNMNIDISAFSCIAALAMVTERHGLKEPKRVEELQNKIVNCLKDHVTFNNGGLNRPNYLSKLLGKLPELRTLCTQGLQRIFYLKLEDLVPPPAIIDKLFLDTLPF
# Hepatocyte nuclear factor 4-alpha (Homo sapiens), sequence (P41235 whole entry, looked up, the tested form may be a part): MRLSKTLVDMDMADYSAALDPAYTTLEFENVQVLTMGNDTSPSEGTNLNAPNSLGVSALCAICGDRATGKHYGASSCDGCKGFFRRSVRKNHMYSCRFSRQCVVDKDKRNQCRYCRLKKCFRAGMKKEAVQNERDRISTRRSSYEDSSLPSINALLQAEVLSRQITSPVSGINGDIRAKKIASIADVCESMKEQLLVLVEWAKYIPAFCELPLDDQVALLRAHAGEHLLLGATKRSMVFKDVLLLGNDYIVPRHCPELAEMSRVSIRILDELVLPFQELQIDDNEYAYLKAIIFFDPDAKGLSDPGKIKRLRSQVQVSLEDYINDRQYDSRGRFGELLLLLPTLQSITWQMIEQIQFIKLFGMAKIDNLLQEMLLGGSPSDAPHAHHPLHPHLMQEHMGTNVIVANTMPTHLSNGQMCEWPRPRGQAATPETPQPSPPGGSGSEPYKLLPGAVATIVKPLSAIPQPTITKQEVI
# Oxysterols receptor LXR-beta (Homo sapiens), sequence (P55055 whole entry, looked up, the tested form may be a part): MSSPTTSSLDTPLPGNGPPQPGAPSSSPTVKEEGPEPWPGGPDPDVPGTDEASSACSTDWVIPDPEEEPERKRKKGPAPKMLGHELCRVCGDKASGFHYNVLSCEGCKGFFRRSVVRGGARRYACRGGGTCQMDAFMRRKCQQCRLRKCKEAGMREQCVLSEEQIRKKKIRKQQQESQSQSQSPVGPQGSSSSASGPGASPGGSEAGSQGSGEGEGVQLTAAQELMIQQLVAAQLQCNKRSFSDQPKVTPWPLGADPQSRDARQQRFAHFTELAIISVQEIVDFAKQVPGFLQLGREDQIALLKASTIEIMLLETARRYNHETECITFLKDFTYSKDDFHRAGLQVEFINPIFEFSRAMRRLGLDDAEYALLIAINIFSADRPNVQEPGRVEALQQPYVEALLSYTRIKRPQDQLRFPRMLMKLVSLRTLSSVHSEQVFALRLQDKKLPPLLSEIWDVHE
# Nuclear respiratory factor 1 (Homo sapiens), sequence (Q16656 whole entry, looked up): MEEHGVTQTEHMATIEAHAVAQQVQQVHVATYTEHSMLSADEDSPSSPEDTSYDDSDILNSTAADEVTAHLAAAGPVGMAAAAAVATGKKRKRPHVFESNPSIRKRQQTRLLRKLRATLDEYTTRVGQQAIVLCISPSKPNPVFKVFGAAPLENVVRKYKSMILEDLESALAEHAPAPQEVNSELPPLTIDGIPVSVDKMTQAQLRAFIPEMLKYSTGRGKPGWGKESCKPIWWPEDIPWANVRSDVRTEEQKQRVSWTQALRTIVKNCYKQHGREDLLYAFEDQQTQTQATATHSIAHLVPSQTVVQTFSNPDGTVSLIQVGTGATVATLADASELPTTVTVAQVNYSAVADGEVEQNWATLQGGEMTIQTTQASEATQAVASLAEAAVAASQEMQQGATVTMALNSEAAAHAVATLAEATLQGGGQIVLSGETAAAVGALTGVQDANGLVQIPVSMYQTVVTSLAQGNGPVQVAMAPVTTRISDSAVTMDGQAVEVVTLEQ
# Transcriptional activator Myb (Homo sapiens), sequence (P10242 whole entry, looked up): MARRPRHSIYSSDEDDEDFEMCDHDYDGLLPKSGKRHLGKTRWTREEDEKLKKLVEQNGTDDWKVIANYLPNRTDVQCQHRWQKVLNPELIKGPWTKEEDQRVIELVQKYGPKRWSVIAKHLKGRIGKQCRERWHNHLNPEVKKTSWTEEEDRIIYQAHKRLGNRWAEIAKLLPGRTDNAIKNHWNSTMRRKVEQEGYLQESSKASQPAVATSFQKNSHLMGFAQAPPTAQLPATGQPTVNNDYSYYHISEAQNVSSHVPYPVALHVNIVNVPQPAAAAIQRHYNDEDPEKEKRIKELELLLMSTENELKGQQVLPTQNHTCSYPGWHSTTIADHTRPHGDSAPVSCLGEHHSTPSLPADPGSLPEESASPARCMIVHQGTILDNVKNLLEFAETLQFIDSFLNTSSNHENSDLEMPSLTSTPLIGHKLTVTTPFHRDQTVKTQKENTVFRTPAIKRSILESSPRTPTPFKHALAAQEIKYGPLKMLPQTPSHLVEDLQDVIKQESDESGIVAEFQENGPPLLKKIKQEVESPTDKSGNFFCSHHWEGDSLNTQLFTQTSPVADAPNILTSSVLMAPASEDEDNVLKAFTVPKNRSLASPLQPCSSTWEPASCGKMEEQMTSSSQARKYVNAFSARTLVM
# Myc proto-oncogene protein (Homo sapiens), sequence (P01106 whole entry, looked up): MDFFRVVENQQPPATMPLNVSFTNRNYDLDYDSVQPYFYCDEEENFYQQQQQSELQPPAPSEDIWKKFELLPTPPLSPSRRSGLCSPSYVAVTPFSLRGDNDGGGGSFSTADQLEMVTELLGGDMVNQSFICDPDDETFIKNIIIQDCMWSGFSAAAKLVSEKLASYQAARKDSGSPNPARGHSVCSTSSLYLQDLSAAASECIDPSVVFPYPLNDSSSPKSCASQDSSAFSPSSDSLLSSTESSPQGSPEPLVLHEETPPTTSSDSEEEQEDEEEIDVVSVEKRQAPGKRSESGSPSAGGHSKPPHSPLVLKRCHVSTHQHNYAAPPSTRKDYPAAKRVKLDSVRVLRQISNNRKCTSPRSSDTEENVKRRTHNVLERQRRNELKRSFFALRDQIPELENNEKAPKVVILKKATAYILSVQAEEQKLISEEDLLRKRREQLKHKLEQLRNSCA
structure (smiles),measurement,setting,value
O=C1OC(=O)C(F)(F)C1(F)F,outcome,[1],inactive
same,outcome,[2],inactive
same,outcome,[3],inactive
same,outcome,[4],inactive
same,outcome,[5],inactive
same,outcome,[6],inactive
same,outcome,[7],inactive
c1ccc2c(c1)CCC2,outcome,[1],inactive
same,outcome,[4],inactive
same,outcome,[5],inactive
same,outcome,[6],inactive
same,outcome,[7],inactive
Cc1[nH]nc2c1N=C(c1ccccc1Cl)c1cc([N+](=O)[O-])ccc1N2,outcome,[1],inactive
same,outcome,[2],inactive
same,outcome,[3],inactive
same,outcome,[4],inactive
same,AC50,[5],1.16 µM (active)
same,AC50,[6],0.554 µM (active)
same,AC50,[7],0.353 µM (active)
COC(=O)C(F)(F)C(F)(F)C(F)(F)F,outcome,[1],inactive
same,outcome,[2],inactive
same,outcome,[3],inactive
same,outcome,[8],inactive
same,outcome,[4],inactive
same,outcome,[5],inactive
same,outcome,[6],inactive
same,outcome,[7],inactive
C=CC(C)(CCC=C(C)C)OC(C)=O (centres undefined),outcome,[1],inactive
same,outcome,[3],inactive
same,outcome,[4],inactive
same,outcome,[5],inactive
same,outcome,[6],inactive
same,outcome,[7],inactive
CS(=O)(=O)c1ccc([C@@H](CC2CCCC2)C(=O)Nc2cnccn2)cc1Cl,outcome,[1],inactive
same,outcome,[2],inactive
same,outcome,[3],inactive
same,outcome,[4],inactive
same,AC50,[7],165 µM (active)
CC1COCc2cc3c(cc21)C(C)(C)C(C)C3(C)C (centres undefined),outcome,[1],inactive
same,outcome,[2],inactive
same,outcome,[8],inactive
same,AC50,[4],162 µM (active)
same,outcome,[5],inactive
same,AC50,[6],170 µM (active)
same,AC50,[7],120 µM (active)
CC(C)(O)C(=O)c1ccccc1,outcome,[1],inactive
same,outcome,[3],inactive
same,outcome,[8],inactive
same,outcome,[4],inactive
same,outcome,[5],inactive
same,outcome,[6],inactive
same,outcome,[7],inactive
CC(C)CCOCCC(C)C,outcome,[1],inactive
same,outcome,[2],inactive
same,outcome,[4],inactive
same,outcome,[5],inactive
same,outcome,[6],inactive
same,outcome,[7],inactive
CCO[Si](CCC1CCC2OC2C1)(OCC)OCC (centres undefined),outcome,[1],inactive
same,outcome,[2],inactive
same,outcome,[3],inactive
same,outcome,[4],inactive
same,outcome,[5],inactive
same,outcome,[6],inactive
same,outcome,[7],inactive
CC1=NN(c2ccccc2)C(=O)C1,outcome,[1],inactive
same,outcome,[2],inactive
same,outcome,[3],inactive
same,outcome,[4],inactive
same,outcome,[5],inactive
same,outcome,[7],inactive
CCCCCCCCCCCC(=O)O,outcome,[1],inactive
same,outcome,[2],inactive
same,outcome,[3],inactive
same,outcome,[4],inactive
same,outcome,[5],inactive
same,outcome,[7],inactive
FC(F)(F)C(F)(F)C(F)(F)C(F)(F)I,outcome,[1],inactive
same,outcome,[2],inactive
same,outcome,[3],inactive
same,outcome,[4],inactive
same,outcome,[5],inactive
same,outcome,[6],inactive
same,outcome,[7],inactive
O=C(O)CCC(F)(F)C(F)(F)C(F)(F)C(F)(F)C(F)(F)C(F)(F)F,outcome,[1],inactive
same,outcome,[3],inactive
same,outcome,[4],inactive
same,outcome,[5],inactive
same,outcome,[6],inactive
same,outcome,[7],inactive
Nc1cc(Cl)c(-c2cc(Cl)c(N)cc2Cl)cc1Cl,outcome,[1],inactive
same,outcome,[3],inactive
same,outcome,[8],inactive
same,outcome,[4],inactive
same,outcome,[5],inactive
same,AC50,[6],17.3 µM (active)
same,AC50,[7],7.12 µM (active)
C[C@]12CC[C@@H]3c4ccc(O)cc4CC[C@H]3[C@@H]1CC[C@@H]2OC(=O)CCC1CCCC1,outcome,[1],inactive
same,outcome,[2],inactive
same,outcome,[4],inactive
same,outcome,[5],inactive
same,outcome,[7],inactive
OCC1CCC(CO)CC1 (centres undefined),outcome,[1],inactive
same,outcome,[2],inactive
same,outcome,[8],inactive
same,outcome,[4],inactive
same,outcome,[5],inactive
same,outcome,[6],inactive
same,outcome,[7],inactive
Brc1ccc(Oc2ccc(Br)cc2Br)cc1,outcome,[1],inactive
same,outcome,[2],inactive
same,outcome,[8],inactive
same,outcome,[4],inactive
same,outcome,[5],inactive
same,outcome,[6],inactive
same,outcome,[7],inactive
CCc1cccc(CC)c1NC(=O)C(=O)O,outcome,[1],inactive
same,outcome,[2],inactive
same,outcome,[3],inactive
same,outcome,[4],inactive
same,outcome,[5],inactive
same,outcome,[6],inactive
same,outcome,[7],inactive
Oc1cccc2c(O)cccc12,outcome,[1],inactive
same,outcome,[2],inactive
same,outcome,[3],inactive
same,outcome,[8],inactive
same,outcome,[4],inactive
same,outcome,[5],inactive
same,outcome,[7],inactive
CCCCc1oc2ccccc2c1C(=O)c1cc(I)c(OCCN(CC)CC)c(I)c1,outcome,[1],inactive
same,outcome,[3],inactive
same,outcome,[4],inactive
same,outcome,[7],inactive
FC(OC(F)(F)C(F)(F)C(F)(F)F)C(F)(F)F (centres undefined),outcome,[1],inactive
same,outcome,[2],inactive
same,outcome,[4],inactive
same,outcome,[5],inactive
same,outcome,[7],inactive
O=C(NO)c1ccccc1,outcome,[9],inactive
same,outcome,[2],inactive
same,outcome,[3],inactive
same,AC50,[8],57.6 µM (active) and 40.3 µM (active) and 58 µM (active)
same,outcome,[8],inactive
same,outcome,[4],inactive
same,outcome,[5],inactive
same,outcome,[6],inactive
same,outcome,[7],inactive
C=C(c1ccc(C(=O)O)cc1)c1cc2c(cc1C)C(C)(C)CCC2(C)C,outcome,[1],inactive
same,outcome,[2],inactive
same,outcome,[3],inactive
same,AC50,[4],31 µM (active)
same,outcome,[4],inactive
same,outcome,[5],inactive
same,outcome,[6],inactive
same,AC50,[7],26 µM (active)
same,outcome,[7],inactive
Cc1cc(Cc2cc(C)cc(C(C)(C)C)c2O)c(O)c(C(C)(C)C)c1,outcome,[1],inactive
same,outcome,[2],inactive
same,AC50,[4],25.6 µM (active)
same,AC50,[5],180 µM (active)
same,AC50,[7],136 µM (active)
CN(Cc1cnc2nc(N)nc(N)c2n1)c1ccc(C(=O)N[C@@H](CCC(=O)O)C(=O)O)cc1,outcome,[1],inactive
same,outcome,[4],inactive
same,outcome,[5],inactive
same,outcome,[6],inactive
same,outcome,[7],inactive
COc1cc([N+](=O)[O-])ccc1N,outcome,[1],inactive
same,outcome,[4],inactive
same,outcome,[5],inactive
same,outcome,[6],inactive
same,outcome,[7],inactive
Cc1cc(C(C)(C)C)c(O)c(C(C)(C)C)c1,outcome,[1],inactive
same,outcome,[2],inactive
same,outcome,[3],inactive
same,outcome,[4],inactive
same,AC50,[5],94.7 µM (active)
same,outcome,[5],inactive
same,AC50,[6],51.6 µM (active) and 20.5 µM (active)
same,AC50,[7],51 µM (active) and 92.8 µM (active)
CCc1cccc(CC)c1N(COC)C(=O)CS(=O)(=O)O,outcome,[9],inactive
same,outcome,[3],inactive
same,outcome,[4],inactive
same,outcome,[5],inactive
same,outcome,[6],inactive
same,outcome,[7],inactive
O=C(OC(=O)C(F)(F)C(F)(F)F)C(F)(F)C(F)(F)F,outcome,[9],inactive
same,outcome,[4],inactive
same,outcome,[5],inactive
same,outcome,[6],inactive
same,outcome,[7],inactive
C[C@]12CC[C@@H]3c4ccc(O)cc4CC[C@H]3[C@@H]1C[C@@H](O)[C@@H]2O,outcome,[9],inactive
same,outcome,[2],inactive
same,outcome,[3],inactive
same,outcome,[8],inactive
same,outcome,[4],inactive
same,outcome,[5],inactive
same,outcome,[6],inactive
same,outcome,[7],inactive
O=C(F)C(F)(F)C(F)(F)C(F)(F)C(=O)F,outcome,[9],inactive
same,outcome,[2],inactive
same,outcome,[3],inactive
same,outcome,[8],inactive
same,outcome,[4],inactive
same,outcome,[5],inactive
same,outcome,[6],inactive
same,outcome,[7],inactive
C=COC(=O)C(C)(C)CCCCCC,outcome,[9],inactive
same,outcome,[2],inactive
same,outcome,[3],inactive
same,outcome,[4],inactive
same,outcome,[5],inactive
same,outcome,[6],inactive
same,outcome,[7],inactive
